Molecules are shown by their SMILES. Values joined by “and” are separate entries in the source; they are usually repeats but may differ in a detail not shown here. Identical values can stand only once. The whole screen tested about 6,400 compounds, of which about 610 (9.5%) were called active. Cut-off read from the data, not from the text of the source: active = activity change below about -70%; inconclusive = no clear call, values can overlap the other calls; inactive = above that. The list comes from a sample in which actives are over-represented; it also holds similar structures and randomly drawn compounds. Some compounds were tested as several samples or in several runs, with calls that do not always agree.

The experiment is described as follows: Toxoplasma gondii ME49Luc growth in HeLa cells, luciferase, no IFN-y, primary screen (AID 1259421). Conditions: T. gondii ME49Luc in HeLa, 72 h, stronger effect = lower value, concentration not given here.
As to `O=C(O)c1cc2occc2[nH]1`, the activity change, negative = inhibition is 12% (inactive).
With `C[C@H](Oc1cc(-c2cnn(C3CCNCC3)c2)cnc1N)c1c(Cl)ccc(F)c1Cl`, the activity change, negative = inhibition was -84.6% (active) and 9.96% (inactive).
For `NCC(=O)N1C[C@H](NC(=O)c2ccccc2)C[C@H]1C(=O)O` the value was 17.6% (inactive); for `C=CC(C)(O)CCC=C(C)C` (configuration not stated), 11.3% (inactive); for `Cc1cc(N2CCN([C@@H]3CN[C@H](C(=O)N4CCSC4)C3)CC2)n(-c2ccccc2)n1`, -3% (inactive).
In the case of `C=CCNC1=C2C[C@@H](C)C[C@H](OC)[C@H](O)[C@@H](C)/C=C(\C)[C@H](OC(N)=O)[C@@H](OC)/C=C\C=C(/C)C(=O)NC(=CC1=O)C2=O`, the activity change, negative = inhibition was -56% (inactive).
In the case of `CC1CCC(C(=O)N(c2cc(C#CC(C)(C)C)sc2C(=O)O)C2CCC(O)CC2)CC1` (configuration not stated) it was 16.2% (inactive).
In the case of `Cc1ccc(C(=O)Nc2cccc(C(F)(F)F)c2)cc1Nc1nc(-c2cccnc2)nc2c1cnn2C`, the activity change, negative = inhibition was -48.8% (inactive).
For the compound `CC1=C(/C=C/C(C)=C/C=C/C(C)=C/C=O)C(C)(C)CCC1`, the activity change, negative = inhibition is 16.4% (inactive).
For the compound `O=C(O[C@@H]1Cc2c(O)cc(O)cc2O[C@@H]1c1ccc(O)c(O)c1)c1cc(O)c(O)c(O)c1`, the activity change, negative = inhibition is -0.0246% (inactive).
Take `CC1(C)CC(=O)c2c(C(F)(F)F)nn(-c3ccc(C(N)=O)c(NC4CCC(O)CC4)c3)c2C1` (configuration not stated): the activity change, negative = inhibition was -81.9% (active).
With `COCc1c(C(C)C)nc(C(C)C)c(/C=C/[C@@H](O)C[C@@H](O)CC(=O)O)c1-c1ccc(F)cc1`, the activity change, negative = inhibition is -88.4% (active).
As for `CN1CCN(c2ccc3nc(-c4c(N)c5c(F)cccc5[nH]c4=O)[nH]c3c2)CC1`, the activity change, negative = inhibition is -36.1% (inactive) and -79.7% (active).
`COc1cc2c(cc1OC)CN(CCc1ccc(NC(=O)c3cccc4c(=O)c5cccc(OC)c5[nH]c34)cc1)CC2`: the activity change, negative = inhibition is -79.7% (active).
In the case of `COc1ccc(-c2cc(=O)c3c(OC)c(OC)c(OC)c(OC)c3o2)cc1OC` it was 14.2% (inactive).
For `CO[C@@H]1[C@@H](O[C@@H]2O[C@H](C)[C@@H](O[C@H]3C[C@@](C)(O)[C@H](O)[C@H](C)O3)[C@H](N(C)C)[C@H]2O)[C@@H](CC=O)C[C@@H](C)[C@@H](O[C@H]2CC[C@H](N(C)C)[C@@H](C)O2)/C=C/C=C/C[C@H](C)OC(=O)C[C@H]1O`, the activity change, negative = inhibition was 4.59% (inactive).
Regarding `O=C(O)CCCNC(=O)c1cccnc1`, the activity change, negative = inhibition is 23.7% (inactive).
Regarding `C=CC(=O)Nc1cc2c(Nc3ccc(F)c(Cl)c3)ncnc2cc1C#CC(C)(C)N1CCN(C)CC1`, the activity change, negative = inhibition was -57.7% (inactive).
Take `Nc1nnc(Sc2ncc([N+](=O)[O-])s2)s1`: the activity change, negative = inhibition was 9.53% (inactive).
As to `O=C(NCCCCN1CCOCC1)c1cc2ccccc2o1`, the activity change, negative = inhibition was 0.553% (inactive).
For `O=S(=O)(O)c1ccc(O)cc1`, the activity change, negative = inhibition is 0.395% (inactive).
For `CCCCC1C(=O)N(c2ccccc2)N(c2ccccc2)C1=O` the value was 10.6% (inactive) and 30.2% (inactive) and 17.8% (inactive); for `CC1(C)Oc2ccc(C#N)cc2C(N2CCCC2=O)C1O` (configuration not stated), 4.23% (inactive); for `Nc1nc(=O)n([C@H]2C[C@H](O)[C@@H](CO)O2)cc1F`, -94.3% (active).
Regarding `COc1cc(OC)c2c(=O)cc(-c3ccccc3)oc2c1`, the activity change, negative = inhibition is 147% (inactive).
As for `Cc1nccc2[nH]c(=O)ccc12`, the activity change, negative = inhibition is 4.39% (inactive).
On to `CN(C)C(=O)Nc1cccc(-c2ccc(N(C)C)cc2)c1`, for which the activity change, negative = inhibition is 27.1% (inactive).
`O=C(O)Cc1ccc2c(c1)C(=O)c1ccccc1CO2`: the activity change, negative = inhibition was 19.3% (inactive).
Consider `Cc1cc(-c2ccc(CC(=O)Nc3ccc(-c4cccnc4)cc3)cc2)ccn1`, for which the activity change, negative = inhibition is 6.98% (inactive).
Take `OC1O[C@@H]2COC(c3ccccc3)O[C@H]2[C@H](O)[C@H]1O` (some centres not stated): the activity change, negative = inhibition is 36.7% (inactive).
For `NCCCC[C@H](NC(=O)[C@@H](Cc1cc(Br)c(O)c(Br)c1)NC(=O)N1CCC(N2Cc3ccccc3NC2=O)CC1)C(=O)N1CCN(c2ccncc2)CC1`, the activity change, negative = inhibition was 15.1% (inactive).
For `COc1cc(O)c(C)c(O)c1`, the activity change, negative = inhibition was 11% (inactive).
For `C#C[C@]1(O)CC[C@H]2[C@@H]3CCc4cc(OC)ccc4[C@H]3CC[C@@]21C` the value was 9.24% (inactive); for `O=C(Cc1ccc(-c2ccc(OCCN3CCOCC3)cc2)cn1)NCc1ccccc1`, -55.5% (inactive).
As for `COC(=O)Nc1nc2ccc(C(=O)C3CC3)cc2[nH]1`, the activity change, negative = inhibition was -35.4% (inactive).
Consider `CC(=O)c1c(O)c(C)c(O)c2c1OC1=CC(=O)C(C(C)=O)C(=O)[C@@]12C` (some centres not stated), for which the activity change, negative = inhibition was 16.8% (inactive).
In the case of `CCOc1ccccc1O[C@H](c1ccccc1)[C@H]1CNCCO1` (racemic) it was 8.34% (inactive).
For `Nc1ncnc2nc[nH]c12`, the activity change, negative = inhibition was 5.62% (inactive).
For `CN(C)C(=O)c1ccc(S(=O)(=O)c2ccc(NC(=O)C(C)(O)C(F)(F)F)c(Cl)c2)cc1` (configuration not stated) the value was -6.06% (inactive).
`CC(=O)NC(C(=O)O)C(C)(C)S[NH2+][O-]` (configuration not stated): the activity change, negative = inhibition is 16% (inactive).
For the compound `COc1ccc(/C=C/C(=O)c2cc(O)ccc2O)cc1`, the activity change, negative = inhibition is 13.6% (inactive).
In the case of `COc1ccc(NC(=O)c2ccc(C(=N)N(C)C)cc2)c(C(=O)Nc2ccc(Cl)cn2)c1`, the activity change, negative = inhibition is -0.285% (inactive).
With `CNC(=O)c1cc(Oc2ccc(NC(=O)Nc3ccc(Cl)c(C(F)(F)F)c3)c(F)c2)ccn1`, the activity change, negative = inhibition was -86.3% (active) and -83.6% (active).
In the case of `COc1ccc(CNC(=O)c2cc(-c3cncc(C)c3)ncc2-c2nccs2)nc1OC`, the activity change, negative = inhibition is 3.2% (inactive).
As to `CCC[C@@H]1C[C@@H](C(=O)N[C@@H]([C@H]2O[C@H](SC)[C@H](O)[C@@H](O)[C@@H]2O)[C@@H](C)O)N(C)C1`, the activity change, negative = inhibition was 0.0317% (inactive).
As for `CC(C)(C)c1cc(/C=C(\C#N)C(N)=S)cc(C(C)(C)C)c1O`, the activity change, negative = inhibition is -82.2% (active) and -86% (active).
As for `CN(C)c1ccc(C(=C2C=CC(=[N+](C)C)C=C2)c2ccc(N(C)C)cc2)cc1`, the activity change, negative = inhibition is -90.8% (active) and -81% (active).
In the case of `CC(C)[C@H]1c2ccc(F)cc2CC[C@@]1(CCN(C)CCCc1nc2ccccc2[nH]1)OC(=O)C1CC1` it was -84% (active) and -73.8% (active); in that of `Nc1ccncc1N`, -3.18% (inactive); in that of `CCC(C)C(=O)OC1CC(C)C=C2C=CC(C)C(CCC(O)CC(O)CC(=O)O)C21` (configuration not stated), 7.4% (inactive).
For `O=c1c2ccccc2oc2ccccc12` the value was 16.7% (inactive).
For `COc1ccc(-c2cc(=O)c3c(O)c(OC)c(O[C@H]4O[C@H](CO[C@@H]5O[C@@H](C)[C@H](O)[C@@H](O)[C@H]5O)[C@@H](O)[C@H](O)[C@H]4O)cc3o2)cc1`, the activity change, negative = inhibition was 15.1% (inactive).
For `C[C@]1(Cn2ccnn2)C(C(=O)O)N2C(=O)CC2S1(=O)=O` (some centres not stated) the value was 0.084% (inactive); for `CCCCCCCCNC[C@@H](O)[C@H](O)[C@@H](O)[C@@H](O)CO`, 17.8% (inactive).
Take `CNC(=O)[C@@H](NC(=O)[C@H](CC(C)C)[C@H](O)C(=O)NO)C(C)(C)C`: the activity change, negative = inhibition is 11.5% (inactive).
Regarding `CCCCCCCCNC(=O)C(Cc1ccc(OCc2ccncc2)cc1)NC(=O)C1CCC(CN)CC1` (configuration not stated), the activity change, negative = inhibition was 20.5% (inactive).
Regarding `CCCCOc1ccc(CC(=O)NO)cc1`, the activity change, negative = inhibition was -24.4% (inactive) and -36.9% (inactive).
Turning to `NC(=O)c1ccc[n+]([C@@H]2O[C@H](COP(=O)(O)OP(=O)(O)OC[C@H]3O[C@@H](n4cnc5c(N)ncnc54)[C@H](O)[C@@H]3O)[C@@H](O)[C@H]2O)c1`, the activity change, negative = inhibition was -1.89% (inactive).
With `COc1ccc(-c2nc3ccc(C4=NNC(=O)CC4C)cc3[nH]2)cc1` (configuration not stated), the activity change, negative = inhibition is 21.8% (inactive).
For `CCCCCCCCCCCCCCCC(=O)OC(C)C`, the activity change, negative = inhibition is 3.86% (inactive).
For `COc1cc(OC)c2c(OC)c(-c3ccc4c(c3)OCO4)c(=O)oc2c1`, the activity change, negative = inhibition was -77.7% (active).
In the case of `O=C(O)CCCN1CCC(O[C@@H](c2ccc(Cl)cc2)c2ccccn2)CC1` it was 24.8% (inactive); in that of `CC(C)COC(=O)c1ccc(N)cc1`, 47.4% (inactive).
On to `CC(C)Cn1cnc2c1c(=O)n(C)c(=O)n2C`, for which the activity change, negative = inhibition was 12.6% (inactive).
For the compound `CCCCN(CCCC)CCC(O)c1cc2c(Cl)cc(Cl)cc2c2cc(C(F)(F)F)ccc12` (configuration not stated), the activity change, negative = inhibition is -83% (active).
Turning to `CC(=O)NCCC(=O)N[C@@H](Cc1cnc[nH]1)C(=O)O`, the activity change, negative = inhibition was 3.95% (inactive).
`CCCCCCCCCCC(C)(C)C(=O)Nc1c(OC)cc(OC)cc1OC`: the activity change, negative = inhibition is 16.9% (inactive).
For `CCOc1nc2cccc(C(=O)OC(C)OC(=O)OC3CCCCC3)c2n1Cc1ccc(-c2ccccc2-c2nn[nH]n2)cc1` (configuration not stated), the activity change, negative = inhibition is 26.2% (inactive) and -2.58% (inactive).
Take `Cc1nc2ccc(CN(C)c3ccc(C(=O)N[C@@H](CCC(=O)O)C(=O)O)s3)cc2c(=O)[nH]1`: the activity change, negative = inhibition is -4.51% (inactive).
For `CC12CCC3C(CCC4CC(O)CCC43C)C1CC=C2c1ccccc1` (configuration not stated) the value was 6.05% (inactive); for `O=C(O)CC(S)C(=O)O` (configuration not stated), 11.1% (inactive).
Consider `CC#CCOC(=O)c1c(C)nc2sc3c(c2c1N)CCC(O)C3` (configuration not stated), for which the activity change, negative = inhibition is 49.7% (inactive) and 66.7% (inactive).
In the case of `Clc1ccc(C(Cn2ccnc2)OCc2ccc(Sc3ccccc3)cc2)c(Cl)c1` (configuration not stated) it was -73.4% (active); in that of `Cc1cccn2c(=O)c(-c3nn[nH]n3)cnc12`, 0.433% (inactive).
Consider `O=C(NN1C(=O)[C@@H]2[C@@H]3C=C[C@@H]([C@H]4C[C@@H]34)[C@@H]2C1=O)c1ccc(C(F)(F)F)cc1`, for which the activity change, negative = inhibition is 3.93% (inactive).
`COC1CCN(C(=O)c2cc(Cc3n[nH]c(=O)c4ccccc34)ccc2F)CC1`: the activity change, negative = inhibition was 11.9% (inactive).
Turning to `CC1(C)CCC(c2ccc(Cl)cc2)=C(CN2CCN(c3ccc(C(=O)NS(=O)(=O)c4ccc(N[C@H](CCN5CCOCC5)CSc5ccccc5)c(S(=O)(=O)C(F)(F)F)c4)cc3)CC2)C1`, the activity change, negative = inhibition is -89% (active).
Consider `c1cnc2cc3c(cc2n1)C1CNCC3C1`, for which the activity change, negative = inhibition is 5.57% (inactive).
For `CC(=O)OCCN1C(=O)c2c(C)nc3ccc(S(=O)(=O)N4CCOCC4)cc3c2C1=O` the value was -1.17% (inactive); for `COc1cc2c(cc1OC)C1Cc3ccc(OC)c(OC)c3CN1CC2` (configuration not stated), 8.53% (inactive).
In the case of `NC(=NCCCCCCN=C(N)/N=C(\N)Nc1ccc(Cl)cc1)/N=C(\N)Nc1ccc(Cl)cc1` it was -58% (inactive).
`COc1cccc(Nc2ncnn3ccc(CN4CC[C@@H](N)[C@H](O)C4)c23)c1`: the activity change, negative = inhibition was -86.2% (active).

The values above are taken from PubChem BioAssay AID1259421 (Broad Institute, 2018).
